Active and inactive are the calls of the source. Rule for the calls: active = hit-call score of the fitted dose curve at least 0.9, where 1 is the maximum; inactive = score below 0.9.
What follows are molecules tested on CD90, THY1 (gene 7070) (assay: BSK_BF4T_CD90: BioMAP Diversity Plus: BF4T Assay for CD90 Biomarker Activity (AID 2284262)). Details: primary human bronchial epithelial cells with fibroblasts.
Procedure, shortened: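 Co-culture of human bronchial epithelial cells and dermal fibroblasts, 24 h compound exposure. Cell-surface CD90 measured by ELISA relative to DMSO; parallel SRB total-protein staining for cytotoxicity.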

Question: For C=CC(=O)OCCC(F)(F)C(F)(F)C(F)(F)C(F)(F)F, which outcome is on record?
Answer: The outcome was “inactive”.

Question: For OCC(F)(F)C(F)(F)C(F)(F)C(F)(F)C(F)(F)C(F)(F)CO, which outcome is on record?
Answer: The outcome was “inactive”.

Question: How did the outcome turn out when NCC(F)(F)C(F)(F)C(F)(F)C(F)(F)C(F)(F)C(F)(F)C(F)(F)C(F)(F)F was run?
Answer: The outcome was “inactive”.

Question: How did the outcome turn out when O=S(=O)(OCC(F)(F)F)C(F)(F)C(F)(F)C(F)(F)C(F)(F)F was run?
Answer: Its outcome is “inactive”.

Question: O=S(=O)(O)CCC(F)(F)C(F)(F)C(F)(F)C(F)(F)F was tested. Which outcome did it give?
Answer: The outcome was “inactive”.

Question: For O=C(O)C(F)(F)C(F)(F)C(F)(F)OC(F)(C(F)(F)F)C(F)(F)F, which outcome is on record?
Answer: Its outcome is “inactive”.

Question: For O=C(F)C1(F)C(F)(F)C(F)(F)C(F)(F)C(F)(F)C1(F)F, which outcome is on record?
Answer: Its outcome is “inactive”.

Question: With CNS(=O)(=O)C(F)(F)C(F)(F)C(F)(F)C(F)(F)C(F)(F)C(F)(F)C(F)(F)C(F)(F)F as the molecule, how does the outcome read?
Answer: Its outcome is “inactive”.

Question: Which outcome does the source give for NS(=O)(=O)C(F)(F)C(F)(F)C(F)(F)C(F)(F)C(F)(F)C(F)(F)F here?
Answer: Its outcome is “inactive”.

Question: For O=C(O)C(F)(F)C(F)(F)C(F)(F)OC(F)(F)F, which outcome is on record?
Answer: The outcome was “inactive”.

Question: COC(F)(C(F)F)C(F)(F)F (centres undefined) was tested. Which outcome did it give?
Answer: The outcome was “inactive”.

Question: How did the outcome turn out when CCOC(=O)CC(=O)C(F)(F)C(F)(F)F was run?
Answer: The outcome was “inactive”.

Question: For CN(C(=O)C(F)(F)C(F)(F)C(F)(F)F)[Si](C)(C)C, which outcome is on record?
Answer: Its outcome is “inactive”.

Question: With NC(=O)C(F)(F)C(F)(F)C(F)(F)C(F)F as the molecule, how does the outcome read?
Answer: The outcome was “inactive”.

Question: For O=S(=O)(Cl)C(F)(F)C(F)(F)C(F)(F)C(F)(F)C(F)(F)C(F)(F)C(F)(F)C(F)(F)F, which outcome is on record?
Answer: The outcome was “inactive”.

Question: For O=C(O)C(F)(F)C(F)(F)C(F)(F)C(F)(F)C(F)(F)C(F)(F)C(F)F, which outcome is on record?
Answer: The outcome was “inactive”.

Question: How did the outcome turn out when O=C(O)CCC(F)(F)C(F)(F)C(F)(F)C(F)(F)C(F)(F)C(F)(F)C(F)(F)F was run?
Answer: Its outcome is “inactive”.

Question: How did the outcome turn out when CCN(CCO)S(=O)(=O)C(F)(F)C(F)(F)C(F)(F)C(F)(F)C(F)(F)C(F)(F)C(F)(F)C(F)(F)F was run?
Answer: The outcome was “inactive”.

Question: How did the outcome turn out when O=C(O)C(F)(F)C(F)(F)C(F)(F)C(=O)O was run?
Answer: The outcome was “inactive”.

Reference: PubChem BioAssay (EPA / NIEHS)
